PubChem BioAssay (NCATS)
Inconclusive results are not listed. Calls of active or inactive are those of the source. Unless noted, calls follow the shape of the dose curve; as a rule, active = well fitted curve in either direction with a large enough effect (not every such curve was filed as active); inconclusive = small, poorly fitted or top-dose-only effect, or another doubt; inactive = flat fitted curve, though single readings scatter.

Key:
[1] = Stat Signaling Pathway (AID 446); conditions: ME-180 (cervical carcinoma) SIE beta-lactamase reporter, IL-6 stimulated, 5 h; at 38 µM (top of the series) unless noted;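 also: ME-180 cervical cancer cells given 40 pM IL-6 alongside compound; SIE-controlled beta-lactamase reporter measured as 460/530 nm FRET emission ratio; % is scaled to controls: 0 for no effect and ±100 for the full control effect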
Method in brief: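 Normalization used AC90 stimulation (300 pM IL-6) and AC90 inhibition (125 nM pan-JAK inhibitor at 40 pM IL-6). The underlying signal is SIE-driven beta-lactamase in ME-180 cells after 5 h IL-6 exposure with compound.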

[2] = molecular target: Glucocorticoid receptor (Homo sapiens) (UniProt P04150); test: GR-GFP Redistribution (AID 450;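 active = compounds whose dose series gives a full or clear partial fitted curve of increased nuclear translocation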; also: potency is read from the fitted curve at half-maximal effect); conditions: U2OS GR-GFP nuclear translocation, laser cytometry, 2 h
Chain of Glucocorticoid receptor (Homo sapiens) (P04150 whole entry, looked up, the tested form may be a part): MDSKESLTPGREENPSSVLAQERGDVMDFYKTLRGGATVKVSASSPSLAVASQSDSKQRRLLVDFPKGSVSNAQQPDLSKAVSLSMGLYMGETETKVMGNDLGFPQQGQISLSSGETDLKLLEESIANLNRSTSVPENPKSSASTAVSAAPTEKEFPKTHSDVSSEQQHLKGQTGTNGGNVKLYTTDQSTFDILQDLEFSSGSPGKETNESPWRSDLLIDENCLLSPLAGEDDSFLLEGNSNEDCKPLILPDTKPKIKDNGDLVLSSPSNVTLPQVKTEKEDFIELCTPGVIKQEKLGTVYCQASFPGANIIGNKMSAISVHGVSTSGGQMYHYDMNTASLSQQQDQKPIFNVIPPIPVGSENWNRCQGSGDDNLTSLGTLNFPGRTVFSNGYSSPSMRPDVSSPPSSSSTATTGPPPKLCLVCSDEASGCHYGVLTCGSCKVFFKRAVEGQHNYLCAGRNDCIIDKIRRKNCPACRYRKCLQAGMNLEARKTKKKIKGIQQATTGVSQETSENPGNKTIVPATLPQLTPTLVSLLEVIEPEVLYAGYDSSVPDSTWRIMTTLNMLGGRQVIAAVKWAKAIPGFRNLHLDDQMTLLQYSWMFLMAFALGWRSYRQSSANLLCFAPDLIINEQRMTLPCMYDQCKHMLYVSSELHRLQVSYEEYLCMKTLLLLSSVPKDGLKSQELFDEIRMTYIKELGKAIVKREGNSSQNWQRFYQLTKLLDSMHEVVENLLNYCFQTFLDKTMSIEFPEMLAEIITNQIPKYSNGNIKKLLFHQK

[3] = molecular target: Glucocorticoid receptor (Homo sapiens) (UniProt P04150); test: GR-EFC Redistribution (AID 451; calls by dose curve; also: potency is read from the fitted curve at half-maximal effect); conditions: CHO-K1 GR-EFC translocation, beta-gal luminescence, 2 h
Method in brief: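 CHO-K1 cells expressing nuclear EA and GR-ED fragments of b-gal; compounds titrated up to 46 uM final, 2 h at 37 C. GR nuclear translocation read as complemented b-gal luminescence after 1 h RT detection.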

[4] = molecular target: Mitogen-activated protein kinase 10 (Mus musculus) (UniProt Q61831); test: JNK3 AlphaScreen Assay (AID 530); conditions: JNK3 lysate, c-Jun phosphorylation; series mostly up to 57.1 µM;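 also: kinase came from lysate of stimulated human HepG2 cells; signal reports phosphorylation of biotinylated GST-cJun 1-79 at Ser73 with 10 µM ATP; % is scaled to controls: 0 for no effect and ±100 for the full control effect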
Method in brief: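 HepG2 lysate (IL-1b/TNFa pre-activated) + biotin-GST-cJun 1-79 + anti-pSer73 cJun; cpd titration, 15 min RT; ATP 10 uM start; Tris pH 7.6, MgCl2, DTT, vanadate; beads in EDTA buffer; AlphaScreen.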

O=C(N[C@@H](Cc1ccccc1)C(=O)CCl)OCc1ccccc1
inactive: Potency [2] > 46 µM | Potency [3] > 46 µM | outcome [4]
active: activity, negative = inhibition [1] -59.3%

Nc1ncnc2c1c(-c1ccc(Oc3ccccc3)cc1)cn2C1CCCC1
inactive: activity, negative = inhibition [1] -13.6% | Potency [2] > 46 µM | Potency [3] > 46 µM | outcome [4]

Cn1cc(C(=O)OCC2CCN(CCNS(C)(=O)=O)CC2)c2ccccc21
inactive: activity, negative = inhibition [1] -18.9% | Potency [2] > 46 µM | Potency [3] > 46 µM | outcome [4]

Cc1cccc(C(=O)NCN2CCN(c3ccccc3C#N)CC2)c1
inactive: activity, negative = inhibition [1] -3.73% | Potency [2] > 46 µM | Potency [3] > 46 µM | outcome [4]

Oc1ccc(Cn2cc[nH]c2=S)cc1
inactive: activity, negative = inhibition [1] 25% | Potency [2] > 46 µM | Potency [3] > 46 µM | outcome [4]

Nc1ncnc2c1ncn2C1CCCC1
inactive: activity, negative = inhibition [1] 8.7% | Potency [2] > 46 µM | Potency [3] > 46 µM | outcome [4]

NCCCNCCCCNCCCN
inactive: activity, negative = inhibition [1] -4.41% | Potency [2] > 46 µM | Potency [3] > 46 µM | outcome [4]

N#CC(C#N)=C(N)/C(C#N)=C/c1ccc(O)cc1
inactive: activity, negative = inhibition [1] 5.06% | Potency [2] > 46 µM | Potency [3] > 46 µM | outcome [4]

O=C(O)C1CCNCC1
inactive: activity, negative = inhibition [1] -8.76% | Potency [2] > 46 µM | Potency [3] > 46 µM | outcome [4]

CCCCCCCCCCCCCCSCC(=O)O
inactive: activity, negative = inhibition [1] -3.53% | Potency [2] > 46 µM | Potency [3] > 46 µM | outcome [4]
